# Results from ChEMBL document CHEMBL3988442, “University of Dundee, Small-Polar-MMV Screening Library” (2021).
# For some of these results: Measured potencies and affinities stand elsewhere.
# What was measured:
# Set-up in all cases: scale not given: direction of the effect not stated beside the values
# [1] = target: Protein translocase subunit SecA (Escherichia coli (strain K12)) (UniProt P10408); test: Assay to Identify E. coli SecA ATPase Inhibitors; format: functional; details: 30 µM
# [2] = target: T1, Ubiquitin-activating enzyme e1, putative (Leishmania donovani (strain BPK282A1)) (UniProt E9BSI1); test: Leishmania donovani Ubiquitin Activating Enzyme (LdE1); format: functional; details: 30 µM
# T1 sequence (whole entry): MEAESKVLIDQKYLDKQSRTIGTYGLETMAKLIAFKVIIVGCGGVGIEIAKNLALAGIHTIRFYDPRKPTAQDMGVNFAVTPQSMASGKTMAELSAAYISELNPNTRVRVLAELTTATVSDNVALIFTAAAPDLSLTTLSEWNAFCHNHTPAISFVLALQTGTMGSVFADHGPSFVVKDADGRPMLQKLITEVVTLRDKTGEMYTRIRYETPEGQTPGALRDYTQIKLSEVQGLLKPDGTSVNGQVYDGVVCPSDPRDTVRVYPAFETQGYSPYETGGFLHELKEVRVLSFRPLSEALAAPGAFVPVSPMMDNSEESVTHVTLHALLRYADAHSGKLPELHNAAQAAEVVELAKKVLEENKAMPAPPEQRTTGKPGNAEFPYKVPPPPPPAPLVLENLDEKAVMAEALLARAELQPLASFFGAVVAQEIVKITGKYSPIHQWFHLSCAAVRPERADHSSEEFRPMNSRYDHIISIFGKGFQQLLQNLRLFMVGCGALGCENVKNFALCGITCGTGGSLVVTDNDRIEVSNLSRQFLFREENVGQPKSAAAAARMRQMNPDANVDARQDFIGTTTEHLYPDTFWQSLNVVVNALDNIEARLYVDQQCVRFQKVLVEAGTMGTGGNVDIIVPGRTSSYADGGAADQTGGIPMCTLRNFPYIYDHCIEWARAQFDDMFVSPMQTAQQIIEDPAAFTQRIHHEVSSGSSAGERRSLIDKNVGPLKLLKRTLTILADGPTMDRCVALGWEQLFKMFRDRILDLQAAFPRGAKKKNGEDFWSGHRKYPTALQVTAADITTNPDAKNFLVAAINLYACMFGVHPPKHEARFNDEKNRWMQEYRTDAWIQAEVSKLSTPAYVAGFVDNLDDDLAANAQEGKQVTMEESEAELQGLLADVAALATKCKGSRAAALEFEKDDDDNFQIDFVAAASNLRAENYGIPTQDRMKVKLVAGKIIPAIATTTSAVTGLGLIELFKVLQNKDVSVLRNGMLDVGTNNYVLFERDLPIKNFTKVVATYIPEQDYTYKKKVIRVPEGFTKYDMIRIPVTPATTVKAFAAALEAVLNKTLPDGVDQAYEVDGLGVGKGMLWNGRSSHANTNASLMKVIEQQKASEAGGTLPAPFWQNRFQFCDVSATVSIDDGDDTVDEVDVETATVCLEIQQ
# [3] = target: AMP-activated protein kinase, AMPK (Homo sapiens) (UniProt P54646+O43741+P54619+Q9UGJ0+Q9Y478+Q13131+Q9UGI9); test: AMP-dependent Kinase enzyme assay. An in vitro enzyme assay that detects ADP turnover that is directly proportional to AMPK activity. This uses naive AMPK that is activated during the assay with MK-8722; format: functional; details: 30 µM
# [4] = target: Sialic acid-binding Ig-like lectin 9 (Homo sapiens) (UniProt Q9Y336); test: Hs-Siglec9 ALPHAscreen SOP 20170721; details: 10 µM
# Trypanosoma cruzi = test: Trypanosoma cruzi phosphomannomutase and mannose-1-phosphate guanylyltransferase assay; format: functional; details: 10 µM
# [5] = target: T2, Arginase-2, mitochondrial (Homo sapiens) (UniProt P78540); test: in vitro enzyme assay to detect the production of urea directly proportional to the activity of Arginase II; format: functional; details: 33.3 µM; further: in the data most compounds retested in dose-response had high values
# T2 sequence (whole entry): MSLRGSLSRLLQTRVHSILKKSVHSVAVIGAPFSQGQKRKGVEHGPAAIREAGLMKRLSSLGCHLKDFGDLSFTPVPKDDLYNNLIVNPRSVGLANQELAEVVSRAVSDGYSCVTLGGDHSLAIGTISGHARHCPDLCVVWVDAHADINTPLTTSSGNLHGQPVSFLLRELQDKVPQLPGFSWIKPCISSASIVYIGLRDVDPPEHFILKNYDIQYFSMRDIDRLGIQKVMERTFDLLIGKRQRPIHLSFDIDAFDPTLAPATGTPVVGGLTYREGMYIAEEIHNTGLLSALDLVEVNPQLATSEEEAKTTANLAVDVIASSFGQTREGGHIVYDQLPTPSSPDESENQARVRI
# [6] = target: T3, Proteasome subunit beta (Trypanosoma cruzi) (UniProt O96673); test: Trypanosoma cruzi proteasome chymotrypsin-like activity (TcProtChymo) assay.; further: in the data most compounds retested in dose-response had high values; format: functional; details: 9.37 µM
# T3 sequence (whole entry): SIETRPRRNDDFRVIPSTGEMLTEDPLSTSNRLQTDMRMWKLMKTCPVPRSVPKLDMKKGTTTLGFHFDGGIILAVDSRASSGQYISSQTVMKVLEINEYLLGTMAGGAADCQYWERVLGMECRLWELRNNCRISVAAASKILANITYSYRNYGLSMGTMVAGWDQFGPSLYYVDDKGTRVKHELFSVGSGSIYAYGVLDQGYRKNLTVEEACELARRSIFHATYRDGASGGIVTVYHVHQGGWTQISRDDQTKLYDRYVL
# Homo sapiens = organism: Homo sapiens; test: To identify inhibition of the IFN signalling (Jak-Stat) pathway via expression of an eGFP reporter gene under the control of an IFN-stimulated response element (ISRE) containing MxA promoter.; format: functional; details: 30 µM
# [7] = target: T4, Tyrosyl-tRNA synthetase, putative (Trypanosoma cruzi (strain CL Brener)) (UniProt Q4DSP6); test: Trypanosoma cruzi tyrosyl tRNA synthetase (TcYRS) _High Tyrosine SOP; format: functional; details: 30 µM; further: in the data most compounds retested in dose-response had high values
# T4 sequence (whole entry): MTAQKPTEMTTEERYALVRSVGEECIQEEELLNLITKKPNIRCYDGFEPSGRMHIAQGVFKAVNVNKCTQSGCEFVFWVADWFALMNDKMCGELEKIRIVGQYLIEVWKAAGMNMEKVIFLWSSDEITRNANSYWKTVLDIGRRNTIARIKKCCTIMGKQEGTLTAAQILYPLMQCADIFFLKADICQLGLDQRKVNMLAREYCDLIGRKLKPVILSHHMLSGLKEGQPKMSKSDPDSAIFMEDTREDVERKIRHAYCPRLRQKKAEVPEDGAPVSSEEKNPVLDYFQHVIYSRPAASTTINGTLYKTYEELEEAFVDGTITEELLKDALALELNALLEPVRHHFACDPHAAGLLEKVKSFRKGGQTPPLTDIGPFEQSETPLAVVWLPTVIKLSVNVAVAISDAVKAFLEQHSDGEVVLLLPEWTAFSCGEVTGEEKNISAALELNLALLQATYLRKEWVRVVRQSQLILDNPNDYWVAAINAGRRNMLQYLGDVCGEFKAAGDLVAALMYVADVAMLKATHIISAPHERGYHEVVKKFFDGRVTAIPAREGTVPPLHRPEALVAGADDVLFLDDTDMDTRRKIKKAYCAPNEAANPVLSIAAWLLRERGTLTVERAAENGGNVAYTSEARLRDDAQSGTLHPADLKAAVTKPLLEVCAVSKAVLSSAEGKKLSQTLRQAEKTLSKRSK
# [8] = target: T4, Tyrosyl-tRNA synthetase, putative (Trypanosoma cruzi (strain CL Brener)); test: Trypanosoma cruzi tyrosyl tRNA synthetase (TcYRS) SOP; format: functional; details: 30 µM
# [9] = target: Chromo domain-containing protein 1 (Saccharomyces cerevisiae (strain ATCC 204508 / S288c) (Baker's yeast)) (UniProt P32657); test: ScCHD-1 Enzyme Inhibition Assay; format: functional; details: 30 µM; further: in the data most compounds retested in dose-response had high values
# Chromo domain-containing protein 1 (Saccharomyces cerevisiae (strain ATCC 204508 / S288c) (Baker's yeast)), sequence (P32657 whole entry, the tested form may be a part): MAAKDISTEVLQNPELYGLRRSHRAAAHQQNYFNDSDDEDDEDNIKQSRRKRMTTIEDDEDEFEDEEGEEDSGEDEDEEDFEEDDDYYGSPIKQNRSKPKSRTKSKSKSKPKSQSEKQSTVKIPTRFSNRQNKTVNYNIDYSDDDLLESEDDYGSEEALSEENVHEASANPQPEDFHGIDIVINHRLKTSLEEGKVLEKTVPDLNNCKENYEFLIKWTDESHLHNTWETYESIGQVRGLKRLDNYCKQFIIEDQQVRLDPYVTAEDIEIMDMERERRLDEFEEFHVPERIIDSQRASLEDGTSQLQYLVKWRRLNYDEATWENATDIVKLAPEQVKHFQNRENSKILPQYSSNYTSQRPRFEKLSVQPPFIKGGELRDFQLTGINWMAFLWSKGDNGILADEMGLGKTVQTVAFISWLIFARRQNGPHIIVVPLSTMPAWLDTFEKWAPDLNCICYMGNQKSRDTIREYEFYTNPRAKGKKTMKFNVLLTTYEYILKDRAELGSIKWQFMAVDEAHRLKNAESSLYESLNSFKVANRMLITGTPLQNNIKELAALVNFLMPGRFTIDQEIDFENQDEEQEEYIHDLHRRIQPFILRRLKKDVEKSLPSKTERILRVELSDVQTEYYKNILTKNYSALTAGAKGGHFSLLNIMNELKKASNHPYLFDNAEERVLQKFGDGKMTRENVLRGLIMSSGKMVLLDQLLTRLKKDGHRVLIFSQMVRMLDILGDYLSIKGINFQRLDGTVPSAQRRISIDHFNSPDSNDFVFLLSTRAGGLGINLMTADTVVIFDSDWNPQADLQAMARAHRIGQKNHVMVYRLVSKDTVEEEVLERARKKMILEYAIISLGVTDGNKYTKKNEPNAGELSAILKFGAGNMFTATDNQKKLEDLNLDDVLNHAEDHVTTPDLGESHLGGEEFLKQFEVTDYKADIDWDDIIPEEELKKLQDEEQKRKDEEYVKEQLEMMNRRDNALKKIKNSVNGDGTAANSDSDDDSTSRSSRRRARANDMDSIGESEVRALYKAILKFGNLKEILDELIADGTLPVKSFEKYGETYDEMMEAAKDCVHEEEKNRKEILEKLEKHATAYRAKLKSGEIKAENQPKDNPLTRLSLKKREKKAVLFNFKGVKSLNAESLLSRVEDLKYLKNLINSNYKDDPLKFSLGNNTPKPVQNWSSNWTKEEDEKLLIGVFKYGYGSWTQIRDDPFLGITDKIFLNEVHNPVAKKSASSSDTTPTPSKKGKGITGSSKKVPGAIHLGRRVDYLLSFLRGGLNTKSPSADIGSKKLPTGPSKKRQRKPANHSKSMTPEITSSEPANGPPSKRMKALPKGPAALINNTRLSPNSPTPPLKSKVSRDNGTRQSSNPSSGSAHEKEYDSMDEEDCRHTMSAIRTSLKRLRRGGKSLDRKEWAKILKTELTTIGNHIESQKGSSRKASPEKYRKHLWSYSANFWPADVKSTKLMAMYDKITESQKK
# Protein translocase subunit SecA (Escherichia coli (strain K12)), sequence (P10408 whole entry): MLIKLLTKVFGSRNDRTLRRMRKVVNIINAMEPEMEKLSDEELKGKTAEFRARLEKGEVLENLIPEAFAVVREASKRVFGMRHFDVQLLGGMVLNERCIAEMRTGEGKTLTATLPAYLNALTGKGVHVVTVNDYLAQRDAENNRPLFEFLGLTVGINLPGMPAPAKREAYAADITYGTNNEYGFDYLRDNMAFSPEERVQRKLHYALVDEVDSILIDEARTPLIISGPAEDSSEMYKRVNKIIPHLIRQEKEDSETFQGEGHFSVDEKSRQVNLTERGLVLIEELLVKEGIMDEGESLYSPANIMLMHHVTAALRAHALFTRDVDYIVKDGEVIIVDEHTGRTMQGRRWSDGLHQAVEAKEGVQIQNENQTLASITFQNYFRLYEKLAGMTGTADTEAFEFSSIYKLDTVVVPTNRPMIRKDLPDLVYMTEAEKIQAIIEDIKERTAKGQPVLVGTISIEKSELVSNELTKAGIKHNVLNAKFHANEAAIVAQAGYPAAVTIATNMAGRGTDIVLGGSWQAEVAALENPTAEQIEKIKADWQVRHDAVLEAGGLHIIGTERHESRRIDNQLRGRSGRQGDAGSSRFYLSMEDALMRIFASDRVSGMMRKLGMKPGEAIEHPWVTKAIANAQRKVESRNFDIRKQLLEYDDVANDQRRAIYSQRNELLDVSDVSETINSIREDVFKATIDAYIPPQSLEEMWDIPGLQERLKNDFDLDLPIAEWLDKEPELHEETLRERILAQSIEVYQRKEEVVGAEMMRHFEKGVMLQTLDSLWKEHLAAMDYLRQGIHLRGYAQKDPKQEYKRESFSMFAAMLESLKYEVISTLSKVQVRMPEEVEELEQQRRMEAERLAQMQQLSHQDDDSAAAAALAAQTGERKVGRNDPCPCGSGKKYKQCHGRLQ
# Sialic acid-binding Ig-like lectin 9 (Homo sapiens), sequence (Q9Y336 whole entry): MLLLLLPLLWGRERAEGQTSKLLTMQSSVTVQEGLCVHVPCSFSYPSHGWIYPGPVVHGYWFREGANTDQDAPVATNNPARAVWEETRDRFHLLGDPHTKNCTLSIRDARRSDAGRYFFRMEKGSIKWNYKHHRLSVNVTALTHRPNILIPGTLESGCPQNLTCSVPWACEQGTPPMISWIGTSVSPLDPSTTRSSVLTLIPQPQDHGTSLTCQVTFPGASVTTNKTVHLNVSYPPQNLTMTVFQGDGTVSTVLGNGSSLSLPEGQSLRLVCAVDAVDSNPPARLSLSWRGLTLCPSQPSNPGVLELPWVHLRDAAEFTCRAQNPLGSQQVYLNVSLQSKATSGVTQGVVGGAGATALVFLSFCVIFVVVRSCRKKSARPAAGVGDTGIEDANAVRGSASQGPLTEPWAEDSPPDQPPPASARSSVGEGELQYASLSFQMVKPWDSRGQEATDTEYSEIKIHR
SMILES,Percent Effect [1] [%],Percent Effect [2] [%],Percent Effect [3] [%],Percent Effect [4] [%],Percent Effect (Trypanosoma cruzi) [%],Percent Effect [5] [%],Percent Effect [6] [%],Percent Effect (Homo sapiens) [%],Percent Effect [7] [%],Percent Effect [8] [%],Percent Effect [9] [%]
CC(C)c1nn(CC(=O)N2CCCCC2)c(=O)c2c1cnn2C(C)(C)C,-2.78,11,-3.21,-1.33,-4.31,0.455,16.5,17.3,2.15,12.5,-6.96
Cn1nc(C2CCN(C(=O)Cc3cccc(F)c3)CC2)c2cccnc21,-2.77,-6.76,12.2,3.61,4.35,-0.232,6.71,14.9,1.07,6.49,-3.75
Cc1nn(C)c(Cl)c1C1CCCN1CC(=O)NCc1ccccn1 (configuration not stated),-0.227,1.27,8.81,-1.21,0.513,-0.215,12.2,22.5,4.17,10.1,3
O=C(NCCc1ccccn1)C1=NN(c2ccccc2)C(=O)CN1,0.741,15.2,0.826,-11.6,-9.16,6.08,4.83,11.7,2.46,13.9,-1.69
Cc1cccc(CN2CCC3(CCCN(C(=O)c4ccsc4)C3)C2=O)n1 (configuration not stated),-2.33,0,10.5,-2.49,0.0986,-0.645,3.48,-3.21,3.17,3.85,87.7
NC(=O)C1CCN(CCc2ccc(NC(=O)C3CCC3)cc2)CC1,-4.73,8.11,-5.62,9.13,2.14,-0.554,2.87,6.62,6.93,23.2,-5.51
CCc1nc2n(n1)CC(NCc1ccnc(-c3ccccc3)n1)CC2 (configuration not stated),-0.451,0,-2.11,2.45,6.26,3.6,-4.32,-20.9,3.45,6.17,0.195
Cc1noc(CN(Cc2ccc3c(c2)OCO3)C2CCCC2)n1,-1.22,10.8,-9.58,6.53,-1.04,-12,6.67,29.7,3.45,3.7,-9.8
Cc1ccc(-c2ncc(C(=O)NCCNc3ncccn3)s2)c(C)c1,-2.83,5.41,2.58,1.25,7.83,-2.4,1.8,11.8,5.42,16.1,-8.22
CN(C)C(=O)CN1C[C@@H]2CC[C@H](C1)N(Cc1cc(F)ccc1F)C2,-2.16,5.48,42.7,2.19,-9.13,-2.79,20.6,15.6,4.17,6.17,-5.68
Cc1nc(CN(C)C2CCN(Cc3nc4ccccc4s3)C2)no1 (configuration not stated),-6.59,5.26,-8.48,14.1,4.95,1.8,3.81,-14.2,10.3,25.9,-8.21
CN(Cc1nnc(C2CC2)n1C)C(=O)c1ccnc(OC2CCC2)c1,-5.02,2.7,2.08,2.83,3.09,1.43,6.21,-9.69,0.529,-2.44,-2.68
c1ccc(Cn2cccn2)c(CNCC2CNc3ccnn3C2)c1 (configuration not stated),-5.51,10.4,-9.17,10.9,13.5,-4.63,13.3,3.57,16.5,21.9,-11
CC(C)NC(=O)COc1nc(C(C)(C)C)no1,-4.03,13.5,-3.54,27.8,5.21,0.952,4.31,-3.96,-0.529,4.88,-3.56
CCOc1nnc(CN2CCC(N(C)Cc3noc(C)n3)C2)s1 (configuration not stated),-0.236,13.2,-4.92,-14.9,-9.06,5.04,12.4,11.4,7.39,6.17,-8.06
CC1=Nc2c(c(=O)[nH]n2C(C)C)C(c2ccccc2)S1 (configuration not stated),-5.22,4,12.2,5.15,-0.786,-3.7,12,32.4,22.2,28.2,-3.79
FC(F)(F)c1cc(N2CCc3ncnc(NC4CC4)c3CC2)ncn1,-1.41,13.3,11.7,-4.57,-3.86,-57.5,14.4,10.9,5.21,-5,-8.14
